Compound activity deposited in PubChem BioAssay by National Center for Advancing Translational Sciences (NCATS).
Tau fluor counter: counter-screen for tau fibril formation inhibitors. actives 0.93% (n = 280,000). tau K18 P301L Alexa594 fluorescence, heparin fibrillization. AID 1463. Potency, µM (doses to about 57.7 µM); note: nearly all actives have a fitted effect of over 55% in size
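Human K18 P301L tau (15 uM unlabeled plus 0.24 uM Alexa 594-labeled, final) in 100 mM sodium acetate pH 7 was mixed with compound and 20 uM heparin and incubated 6 hr at 37 C.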
RORgamma inh: inhibitors of mouse ROR gamma transcriptional activity | Drosophila S2 Gal4-RORgamma UAS-luciferase reporter, 20 h | P51450 | actives 5.4% (n = 310,000) | Potency, µM (highest dose often 53.6 µM), usual class: inhibitors; note: nearly all actives have a fitted effect of over 60% in size
Target sequence (P51450 whole entry, looked up, the tested form may be a part): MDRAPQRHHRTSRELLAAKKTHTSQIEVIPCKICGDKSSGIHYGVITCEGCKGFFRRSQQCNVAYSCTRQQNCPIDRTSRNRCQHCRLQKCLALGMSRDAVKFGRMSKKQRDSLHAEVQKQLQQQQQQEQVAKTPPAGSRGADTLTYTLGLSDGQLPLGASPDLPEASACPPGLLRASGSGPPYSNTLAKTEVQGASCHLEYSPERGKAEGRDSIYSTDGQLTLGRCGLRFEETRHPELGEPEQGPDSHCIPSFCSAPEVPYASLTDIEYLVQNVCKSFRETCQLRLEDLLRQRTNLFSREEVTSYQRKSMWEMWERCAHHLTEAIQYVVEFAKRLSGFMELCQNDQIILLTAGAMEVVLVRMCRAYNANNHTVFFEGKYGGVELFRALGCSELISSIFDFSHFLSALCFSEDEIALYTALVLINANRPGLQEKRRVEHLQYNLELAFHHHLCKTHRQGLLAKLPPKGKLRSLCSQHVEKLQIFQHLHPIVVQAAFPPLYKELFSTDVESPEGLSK
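Read-out: Photinus luciferase luminescence; inhibitors lower reporter signal. Insect Schneider cells with Gal4-ROR gamma fusion under metallothionein promoter, UAS reporter; 700 uM final copper sulfate induction, 20 hr, ambient temperature.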
Tau fibril FP: blocks human tau fibril formation measured by polarization; Potency, µM (highest dose often 57.7 µM), hits mostly inhibitors; actives 0.39% (n = 280,000); AID 1468; K18 P301L tau heparin fibrillization, Alexa594 FP, 6 h; P10636; note: nearly all actives have a fitted effect of over 55% in size
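K18 P301L tau (15 uM unlabeled/0.24 uM Alexa 594-labeled, final) + compound + heparin 20 uM final; 100 mM NaOAc pH 7; 6 hr 37 C; ThT 30 uM final added, 1 hr RT; FP ex 555/em 632 nm.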
Tau ThT inhib: inhibitors of human tau fibril formation, thioflavin T binding; recombinant tau K18 P301L (four-repeat tau fragment), heparin-induced fibrillization, ThT fluorescence; P10636; Potency, µM (doses to about 57.4 µM), most hits filed as inhibitors; actives 2.1% (n = 270,000); note: nearly all actives have a fitted effect of over 55% in size
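Recombinant human tau K18 fragment […] carrying P301L, 15 uM unlabeled plus 0.24 uM Alexa 594-labeled, was fibrillized with 20 uM heparin in 100 mM sodium acetate pH 7 for 6 hr at 37 C; 30 uM ThT fluorescence read after 1 hr.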
Gal4-VP16 FLuc: counter-screen for ROR gamma inhibitors: Gal4-VP16 reporter; actives 3.5% (n = 310,000); Drosophila S2 Gal4-VP16 UAS-luciferase, luminescence, 20 h; AID 2546; Potency, µM (top dose mostly 53.6 µM), most hits filed as inhibitors;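 note: Gal4-VP16 expression switched on by copper sulfate through the metallothionein promoter; nearly all actives have a fitted effect of over 50% in size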
Numbers stand for hits; – = inactive; ? = inconclusive; · = no result shown; ! = not active in a repeat; [ ] = dose if it differs, or a comment. The list is not random: actives were taken first. Their share in the collection is about 7.3%. Calls come from the whole dose curve; as a rule, active = well fitted curve in the direction sought with a large enough effect; inconclusive = small, poorly fitted or top-dose-only effect, or another doubt; inactive = no such curve, though single readings can be large; an effect the other way counts as inactive or inconclusive.

SMILES	Tau fluor counter	RORgamma inh	Tau fibril FP	Tau ThT inhib	Gal4-VP16 FLuc
CCCCCCCCCOc1ccc2[nH]cc(CCN)c2c1	7.9µM[quencher]	3.2µM	?	?	?
CNC1C2CN3CCC(O2)C13 (configuration not stated)	–	–	–	–	–
O=[N+]([O-])O[C@H]1CO[C@H]2[C@@H]1OC[C@H]2O	?	–	–	–	–
Nc1ccc(C2(c3ccc(N)cc3)c3ccccc3-c3ccccc32)cc1	14µM[quencher]	–	?	?	?
C=CC(=O)OCCO	·	–	·	·	–
COC(=O)NC/C=C\c1nc(CC/C=C\C(=O)O[C@H]2C[C@H]3CC(=O)O[C@@H](/C=C\CC(C)C)C[C@@H]4CC[C@H](C)[C@H](C[C@@H](OC)C[C@H](C2)O3)O4)co1	–[11.6 µM]	0.0056µM	–[11.6 µM]	–[11.5 µM]	?
CC(C)C(O)(C(=O)OC[C@@H]1CC[N+]2([O-])CCCC12)C(C)O (some centres not stated)	–	–	–	–	–
Cc1ccccc1Nc1c(-c2ccc(Br)cc2O)nc2sccn12	?	·	–	–	·
CCCCC/C=C\C/C=C\C/C=C\C/C=C\CCCC(=O)N(Cc1ccc(O)c(Cl)c1)Cc1ccc(O)c(Cl)c1	–	–	–	–	–
O=[N+]([O-])c1ccc(N2CCCC2)c2ncccc12	–	–	–	?	–[10 µM]
CC1Oc2cc3c(-c4c(O)cc(O)c5c(O)c6c(cc45)OC(C)C(C)C6=O)c(O)cc(O)c3c(O)c2C(=O)C1C (configuration not stated)	13µM[quencher]	4µM	?	13µM	?
N#CC(O)c1ccccc1 (configuration not stated)	·	–	·	·	–
CC(=O)N1CCN(c2ccc(OC[C@@H]3CO[C@@](Cn4ccnc4)(c4ccc(Cl)cc4Cl)O3)cc2)CC1	·	–	·	·	–
CCOc1ccc(N2C(=O)/C(=C/c3ccc(C)o3)C(=O)NC2=S)cc1	·	–[1.91 µM]	·	·	–
Cc1cc(C=C2C(=O)NC(=S)NC2=O)c(C)n1C1CCCC1	–	?	–	16µM	–
C=CC(=O)OCC(CO)(COC(=O)C=C)COC(=O)C=C	·	4.5µM	·	·	5.6µM
CCCCCOC(=O)c1ccccc1C(=O)OCCCCC	·	–	·	·	–
Cc1ccc(-n2c(O)c(/C=N/Nc3ccccc3)c(=O)[nH]c2=O)cc1C	–	–	–	–	–
Cc1nonc1OCCNCCNc1ccc([N+](=O)[O-])c2cccnc12	–	1.8µM	–	?	5µM
CCC(C=C[C@@H]1OC(=O)C=C[C@H]1C)=C[C@H](C)CC=CC(C)=C[C@@H](C)C(=O)[C@@H](C)[C@H](O)[C@@H](C)CC(C)=CC(=O)O	–[2.34 µM]	?	–[2.34 µM]	–[2.31 µM]	1.26µM
CCCC1COC(Cn2cncn2)(c2ccc(Cl)cc2Cl)O1 (configuration not stated)	–	?	–	–	18µM!
C=C(Cl)CCl	·	–	·	·	–
C[C@@H](NC(=O)[C@@H](N)Cc1ccc(O)cc1)C(=O)NCC(=O)N(C)[C@@H](Cc1ccccc1)C(=O)NCCO	·	–	·	·	–
C[C@]12CC[C@@H]3c4cc(O)c(O)cc4CC[C@H]3[C@@H]1CC[C@@H]2O	?	13µM	–	?	?
COc1cc(/C=C2\C(=O)NC(=O)N(c3ccccc3)C2=O)c([N+](=O)[O-])cc1OC	–	–	–	?	–
SMILES	Tau fluor counter	RORgamma inh	Tau fibril FP	Tau ThT inhib	Gal4-VP16 FLuc
COc1ccc(Cc2nccc3cc(OC)c(OC)cc23)cc1OC	–	?	–	?	28.2µM!
COc1ccc(CCNc2nc3c(c(=O)n(C)c(=O)n3C)n2Cc2ccc(F)cc2)cc1OC	?	·	–	–	·
COC(=O)C(O)(c1ccc(NC(=S)NC(=O)c2ccccc2)cc1)C(F)(F)F (configuration not stated)	–	10µM	–	–	?
CCOC(=O)N(C)C(=O)CSP(=S)(OCC)OCC	·	–	·	·	–
O=c1[nH]c(=O)n(Cc2ccco2)c(O)c1/C=N/N1CCCCCC1	–	–	–	–	–
CC/C(=N\NC(=S)Nc1ccccc1)c1c(O)[nH]c(=O)[nH]c1=O	–	5.6µM	?	?	?
Cc1nn(C(C)(C)C)c(C)c1/C=N/OC(=O)Nc1ccc(Cl)c(Cl)c1	?	0.22µM	?	?	1µM
C[C@]12CC[C@@H]3c4ccc(O)c(O)c4CC[C@H]3[C@@H]1CC[C@@H]2O	?	?	?	14µM	–
CN1c2ccc([N+](=O)[O-])cc2CC2(C(=O)NC(=O)N(c3ccc(Br)cc3)C2=O)C1c1ccccc1 (configuration not stated)	–	?	–	16µM	–
